Laboratory results taken from ChEMBL document CHEMBL3988442, “University of Dundee, Small-Polar-MMV Screening Library” (2021).
“And” between values parts separate entries of the source, which are not always exact repeats. Equal values may be shown once. For part of these data: Results with a measured potency or affinity are listed apart.

Legend:
Parameters in all cases: scale not given: direction of the effect not stated beside the values
[1] = target: Protein translocase subunit SecA (Escherichia coli (strain K12)) (UniProt P10408); assay: Assay to Identify E. coli SecA ATPase Inhibitors; type: functional; conditions: 30 µM
Chain of Protein translocase subunit SecA (Escherichia coli (strain K12)) (P10408 whole entry): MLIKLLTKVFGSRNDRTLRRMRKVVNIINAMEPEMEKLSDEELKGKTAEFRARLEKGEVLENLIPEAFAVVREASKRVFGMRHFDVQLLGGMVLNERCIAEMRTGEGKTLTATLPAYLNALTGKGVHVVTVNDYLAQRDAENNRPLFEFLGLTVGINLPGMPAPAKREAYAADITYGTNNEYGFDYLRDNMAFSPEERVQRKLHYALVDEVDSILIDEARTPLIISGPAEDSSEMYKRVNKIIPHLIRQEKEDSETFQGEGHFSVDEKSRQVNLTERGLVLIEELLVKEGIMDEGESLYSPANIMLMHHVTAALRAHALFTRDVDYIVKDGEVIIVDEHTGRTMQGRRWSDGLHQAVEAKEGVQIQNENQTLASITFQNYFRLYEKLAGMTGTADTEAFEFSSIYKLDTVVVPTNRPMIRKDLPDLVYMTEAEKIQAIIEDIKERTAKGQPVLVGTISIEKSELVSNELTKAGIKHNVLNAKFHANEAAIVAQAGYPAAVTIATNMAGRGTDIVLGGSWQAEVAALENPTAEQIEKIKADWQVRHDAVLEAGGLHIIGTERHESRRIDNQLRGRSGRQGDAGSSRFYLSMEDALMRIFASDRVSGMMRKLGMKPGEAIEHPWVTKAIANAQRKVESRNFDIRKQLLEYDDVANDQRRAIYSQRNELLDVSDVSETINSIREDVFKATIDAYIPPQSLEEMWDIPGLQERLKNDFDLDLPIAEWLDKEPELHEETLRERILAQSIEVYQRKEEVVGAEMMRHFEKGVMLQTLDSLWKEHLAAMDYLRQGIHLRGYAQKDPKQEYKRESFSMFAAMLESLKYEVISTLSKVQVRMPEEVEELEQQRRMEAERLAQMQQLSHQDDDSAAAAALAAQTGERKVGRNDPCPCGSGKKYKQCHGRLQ

[2] = target: T1, Ubiquitin-activating enzyme e1, putative (Leishmania donovani (strain BPK282A1)) (UniProt E9BSI1); assay: Leishmania donovani Ubiquitin Activating Enzyme (LdE1); type: functional; conditions: 30 µM
T1 sequence (whole entry): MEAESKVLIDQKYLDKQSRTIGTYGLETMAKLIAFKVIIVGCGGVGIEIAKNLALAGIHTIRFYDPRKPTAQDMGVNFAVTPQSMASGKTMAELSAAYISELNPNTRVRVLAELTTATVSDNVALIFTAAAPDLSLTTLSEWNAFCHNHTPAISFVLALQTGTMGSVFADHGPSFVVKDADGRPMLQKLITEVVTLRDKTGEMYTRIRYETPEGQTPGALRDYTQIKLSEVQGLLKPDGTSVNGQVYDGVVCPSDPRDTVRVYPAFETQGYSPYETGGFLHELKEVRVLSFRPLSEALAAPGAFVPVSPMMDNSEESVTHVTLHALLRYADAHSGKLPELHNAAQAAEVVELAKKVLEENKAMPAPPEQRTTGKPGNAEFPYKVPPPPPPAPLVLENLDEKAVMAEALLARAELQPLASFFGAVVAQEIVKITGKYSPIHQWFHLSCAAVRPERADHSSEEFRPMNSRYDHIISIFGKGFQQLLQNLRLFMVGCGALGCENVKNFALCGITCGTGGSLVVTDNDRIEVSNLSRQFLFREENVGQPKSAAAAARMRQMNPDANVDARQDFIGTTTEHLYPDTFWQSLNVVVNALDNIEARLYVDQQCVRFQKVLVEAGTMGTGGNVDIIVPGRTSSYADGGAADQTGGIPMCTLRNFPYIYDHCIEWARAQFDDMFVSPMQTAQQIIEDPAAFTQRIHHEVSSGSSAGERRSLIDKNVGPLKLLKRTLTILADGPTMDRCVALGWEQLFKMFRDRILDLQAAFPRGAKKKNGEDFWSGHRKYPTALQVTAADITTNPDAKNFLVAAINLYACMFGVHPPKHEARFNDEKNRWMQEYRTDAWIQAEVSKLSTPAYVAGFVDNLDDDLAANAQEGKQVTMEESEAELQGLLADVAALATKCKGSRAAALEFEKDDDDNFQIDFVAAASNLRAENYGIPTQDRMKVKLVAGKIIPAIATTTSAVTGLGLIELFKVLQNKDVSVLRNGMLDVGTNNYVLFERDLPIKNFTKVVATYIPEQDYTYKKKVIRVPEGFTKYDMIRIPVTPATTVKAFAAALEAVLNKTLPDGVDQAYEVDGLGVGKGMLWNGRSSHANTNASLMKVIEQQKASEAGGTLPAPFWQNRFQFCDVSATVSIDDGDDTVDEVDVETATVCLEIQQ

[3] = target: AMP-activated protein kinase, AMPK (Homo sapiens) (UniProt P54646+O43741+P54619+Q9UGJ0+Q9Y478+Q13131+Q9UGI9); assay: AMP-dependent Kinase enzyme assay. An in vitro enzyme assay that detects ADP turnover that is directly proportional to AMPK activity. This uses naive AMPK that is activated during the assay with MK-8722; type: functional; conditions: 30 µM
[4] = target: Sialic acid-binding Ig-like lectin 9 (Homo sapiens) (UniProt Q9Y336); assay: Hs-Siglec9 ALPHAscreen SOP 20170721; conditions: 10 µM
Chain of Sialic acid-binding Ig-like lectin 9 (Homo sapiens) (Q9Y336 whole entry): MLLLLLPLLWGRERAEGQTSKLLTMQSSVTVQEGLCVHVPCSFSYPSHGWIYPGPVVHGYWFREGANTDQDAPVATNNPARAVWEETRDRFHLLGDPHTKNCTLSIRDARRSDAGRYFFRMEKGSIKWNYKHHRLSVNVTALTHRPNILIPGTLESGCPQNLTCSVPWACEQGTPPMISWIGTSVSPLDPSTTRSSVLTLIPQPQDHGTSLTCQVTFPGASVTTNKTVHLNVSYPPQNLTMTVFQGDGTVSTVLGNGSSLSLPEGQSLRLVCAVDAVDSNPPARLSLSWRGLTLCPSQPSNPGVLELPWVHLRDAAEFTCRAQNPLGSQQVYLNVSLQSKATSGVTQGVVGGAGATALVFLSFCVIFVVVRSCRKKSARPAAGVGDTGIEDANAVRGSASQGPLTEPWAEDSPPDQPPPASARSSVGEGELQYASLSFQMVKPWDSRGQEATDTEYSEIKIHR

Trypanosoma cruzi = assay: Trypanosoma cruzi phosphomannomutase and mannose-1-phosphate guanylyltransferase assay; type: functional; conditions: 10 µM
[5] = target: T2, Arginase-2, mitochondrial (Homo sapiens) (UniProt P78540); assay: in vitro enzyme assay to detect the production of urea directly proportional to the activity of Arginase II; type: functional; further: in the data most compounds retested in dose-response had high values
T2 sequence (whole entry): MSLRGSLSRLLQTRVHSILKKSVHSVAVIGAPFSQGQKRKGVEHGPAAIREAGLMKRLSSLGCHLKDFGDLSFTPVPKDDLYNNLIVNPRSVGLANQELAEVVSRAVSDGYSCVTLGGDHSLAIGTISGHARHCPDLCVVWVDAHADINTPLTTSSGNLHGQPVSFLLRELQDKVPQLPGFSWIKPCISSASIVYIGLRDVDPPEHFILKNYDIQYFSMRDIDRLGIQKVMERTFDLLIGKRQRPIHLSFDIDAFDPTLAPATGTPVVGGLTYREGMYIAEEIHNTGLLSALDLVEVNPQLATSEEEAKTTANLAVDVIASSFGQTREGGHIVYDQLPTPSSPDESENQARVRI

[6] = target: T3, Proteasome subunit beta (Trypanosoma cruzi) (UniProt O96673); assay: Trypanosoma cruzi proteasome chymotrypsin-like activity (TcProtChymo) assay.; further: in the data most compounds retested in dose-response had high values; type: functional; conditions: 9.37 µM
T3 sequence (whole entry): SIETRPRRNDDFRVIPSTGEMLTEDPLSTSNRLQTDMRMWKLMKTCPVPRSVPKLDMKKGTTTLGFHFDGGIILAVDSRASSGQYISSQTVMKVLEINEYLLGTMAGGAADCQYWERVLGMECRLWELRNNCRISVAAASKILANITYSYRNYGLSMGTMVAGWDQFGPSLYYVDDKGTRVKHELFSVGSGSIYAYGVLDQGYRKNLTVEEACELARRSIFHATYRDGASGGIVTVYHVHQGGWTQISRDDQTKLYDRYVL

Homo sapiens = organism: Homo sapiens; assay: To identify inhibition of the IFN signalling (Jak-Stat) pathway via expression of an eGFP reporter gene under the control of an IFN-stimulated response element (ISRE) containing MxA promoter.; type: functional; conditions: 30 µM
[7] = target: T4, Tyrosyl-tRNA synthetase, putative (Trypanosoma cruzi (strain CL Brener)) (UniProt Q4DSP6); assay: Trypanosoma cruzi tyrosyl tRNA synthetase (TcYRS) _High Tyrosine SOP; type: functional; conditions: 30 µM; further: in the data most compounds retested in dose-response had high values
T4 sequence (whole entry): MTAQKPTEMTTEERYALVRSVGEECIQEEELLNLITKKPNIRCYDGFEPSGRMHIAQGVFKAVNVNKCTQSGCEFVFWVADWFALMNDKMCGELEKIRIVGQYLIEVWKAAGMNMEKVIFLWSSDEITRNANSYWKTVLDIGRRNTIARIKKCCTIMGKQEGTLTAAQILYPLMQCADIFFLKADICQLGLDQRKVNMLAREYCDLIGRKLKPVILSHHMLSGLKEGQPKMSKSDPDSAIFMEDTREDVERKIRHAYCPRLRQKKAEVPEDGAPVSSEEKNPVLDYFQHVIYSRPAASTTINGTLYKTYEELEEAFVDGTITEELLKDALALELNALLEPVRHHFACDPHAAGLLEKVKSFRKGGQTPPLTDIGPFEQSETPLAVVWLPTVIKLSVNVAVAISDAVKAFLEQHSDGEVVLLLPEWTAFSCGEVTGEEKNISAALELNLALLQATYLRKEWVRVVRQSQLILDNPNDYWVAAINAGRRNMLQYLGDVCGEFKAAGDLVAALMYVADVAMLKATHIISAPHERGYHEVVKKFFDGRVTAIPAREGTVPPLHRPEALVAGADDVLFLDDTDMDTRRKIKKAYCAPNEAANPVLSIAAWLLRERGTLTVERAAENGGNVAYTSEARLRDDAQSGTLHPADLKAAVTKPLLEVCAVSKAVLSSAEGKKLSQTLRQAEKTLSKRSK

[8] = target: T4, Tyrosyl-tRNA synthetase, putative (Trypanosoma cruzi (strain CL Brener)); assay: Trypanosoma cruzi tyrosyl tRNA synthetase (TcYRS) SOP; type: functional; conditions: 30 µM
[9] = target: Chromo domain-containing protein 1 (Saccharomyces cerevisiae (strain ATCC 204508 / S288c) (Baker's yeast)) (UniProt P32657); assay: ScCHD-1 Enzyme Inhibition Assay; type: functional; conditions: 30 µM; further: in the data most compounds retested in dose-response had high values
Chain of Chromo domain-containing protein 1 (Saccharomyces cerevisiae (strain ATCC 204508 / S288c) (Baker's yeast)) (P32657 whole entry, the tested form may be a part): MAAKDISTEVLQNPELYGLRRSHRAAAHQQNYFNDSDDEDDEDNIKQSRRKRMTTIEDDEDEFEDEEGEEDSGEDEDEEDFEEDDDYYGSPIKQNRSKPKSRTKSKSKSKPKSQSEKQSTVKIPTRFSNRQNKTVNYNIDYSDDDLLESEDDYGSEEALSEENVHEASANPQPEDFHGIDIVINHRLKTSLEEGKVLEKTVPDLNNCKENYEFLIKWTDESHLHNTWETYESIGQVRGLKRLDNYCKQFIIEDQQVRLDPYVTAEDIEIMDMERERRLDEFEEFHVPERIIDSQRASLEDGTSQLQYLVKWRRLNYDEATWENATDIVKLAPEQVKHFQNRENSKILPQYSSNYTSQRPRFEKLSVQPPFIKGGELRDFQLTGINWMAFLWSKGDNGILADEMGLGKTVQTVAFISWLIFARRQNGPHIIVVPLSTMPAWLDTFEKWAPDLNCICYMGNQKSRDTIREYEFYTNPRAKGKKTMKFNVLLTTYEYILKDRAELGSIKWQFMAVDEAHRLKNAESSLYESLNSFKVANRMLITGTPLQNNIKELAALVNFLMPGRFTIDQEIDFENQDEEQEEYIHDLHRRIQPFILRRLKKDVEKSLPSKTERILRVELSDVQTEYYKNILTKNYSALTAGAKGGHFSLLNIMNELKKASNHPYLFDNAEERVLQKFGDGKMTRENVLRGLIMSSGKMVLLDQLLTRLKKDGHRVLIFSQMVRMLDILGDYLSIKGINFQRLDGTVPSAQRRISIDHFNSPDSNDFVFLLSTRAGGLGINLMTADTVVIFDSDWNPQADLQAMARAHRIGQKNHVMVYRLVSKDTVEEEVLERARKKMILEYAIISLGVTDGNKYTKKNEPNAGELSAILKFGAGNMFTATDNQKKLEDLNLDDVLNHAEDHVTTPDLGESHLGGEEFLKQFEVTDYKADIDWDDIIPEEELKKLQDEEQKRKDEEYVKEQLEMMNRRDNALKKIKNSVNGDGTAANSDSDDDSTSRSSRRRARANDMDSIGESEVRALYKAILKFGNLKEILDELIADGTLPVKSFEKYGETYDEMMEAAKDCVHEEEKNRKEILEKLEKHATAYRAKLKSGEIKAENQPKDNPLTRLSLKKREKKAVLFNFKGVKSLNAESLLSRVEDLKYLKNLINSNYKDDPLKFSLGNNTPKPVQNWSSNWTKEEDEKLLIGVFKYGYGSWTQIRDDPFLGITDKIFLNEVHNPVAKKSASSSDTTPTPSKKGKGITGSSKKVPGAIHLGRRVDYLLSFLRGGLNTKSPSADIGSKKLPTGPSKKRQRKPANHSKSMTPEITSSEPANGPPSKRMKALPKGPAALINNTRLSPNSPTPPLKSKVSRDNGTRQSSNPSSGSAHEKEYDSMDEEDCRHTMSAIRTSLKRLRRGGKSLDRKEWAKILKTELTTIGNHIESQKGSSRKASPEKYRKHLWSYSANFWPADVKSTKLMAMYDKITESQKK

N/A = assay: Trypanosoma cruzi proteasome luciferase counter-screen; type: functional; conditions: 9.37 µM

Structure (SMILES) | Percent Effect [1] [%] | Percent Effect [2] [%] | Percent Effect [3] [%] | Percent Effect [4] [%] | Percent Effect (Trypanosoma cruzi) [%] | Percent Effect ([5]; 30 µM) [%] | Percent Effect ([5]; 33.3 µM) [%] | Percent Effect [6] | Percent Effect (Homo sapiens) [%] | Percent Effect [7] [%] | Percent Effect [8] [%] | Percent Effect [9] [%] | Percent Effect (N/A)
COc1cc(C(=O)N(CCC#N)Cc2ccccn2)cc(OC)c1C | -4.24 | -2.67 | -4.3 | 14.4 | 7.89 | 2.7 | -1.04 | 0.523% | 6.76 | -0.546 | 3.7 | -3.63 | 
CC(C)c1n[nH]c(C(=O)Nc2cc[nH]n2)c1Br | -6.13 | 5.06 | 24.9 | 3.44 | -4.25 |  | -3.8 | 74% and 65.8% and 74.1% | 24.7 | -0.493 | 1.27 | -0.338 | 41.2% and 40.1%
Cc1cc(C(=O)N2CCc3nnc(N)cc3C2)c(C)n1-c1cccnc1 | -9.46 | -46.8 | -58.5 | 7.86 | 0.923 |  | -2.37 | 33.5% and 37.5% and 48.3% | 12.2 | 9.38 | 10.1 | -5.27 | 14.7% and 15.2%
CN(C)CCCNC(=O)c1cc(Br)c2c(c1)OCCO2 | -3.75 | 5.33 | -4 | 10 | 3.6 | -0.54 | 18.2 | 6.28% | -10 | 4.92 | 18.5 | -7.32 | 
CCOCCCn1c(NC(=O)c2scnc2C)nc2ccccc21 | -9.29 | -5.2 | -17.4 | 23.1 | 11.1 |  | 4.27 | 92.3% and 90% and 93.7% | 68.6 | 7.77 | 21.9 | 72.8 | 69.6% and 70.1%
COc1ccccc1Oc1ncccc1CNC(=O)[C@@H](C)NC(C)=O | -1.21 | -4.17 | -4.59 | -7.34 | -3.98 | 4.87 | 2.21 | -0.526% | 2.14 | 2.1 | -2.56 | 2.74 | 
O=C(c1cn(-c2ccccc2Cl)nn1)N1CCCSCC1 | -4.85 | 16.2 | -2.86 | 38.1 | 5.57 |  | 3.72 | 49.8% and 55.2% and 47.1% | 0.244 | 2.15 | 16.1 | -4.55 | 26.3% and 26%
c1ccc2sc(N3CCOC(Cn4cccn4)C3)nc2c1 (configuration not stated) | -6.09 | 13.5 | -6.61 | 25.1 | 4.25 |  | -6.41 | 38.1% and 31.4% and 25.9% | 17.4 | 8.37 | 25.9 | -17.7 | 10.8% and 13.7%
Cc1ccc(NC2CCN(C(=O)CCc3ccco3)CC2)nn1 | -5.56 | 2.7 | 6.46 | 1.2 | 0.836 |  | 0.554 | 21.9% and 32.9% and 29.3% | 8.89 | 11.9 | -1.22 | 0.23 | -1.73% and 1.88%
Cc1ccc(N(C)C2CCN(C(=O)CCc3ccco3)CC2)nn1 | -4.56 | 5.41 | 12.7 | 1.05 | 5.66 |  | 0.554 | 48.4% and 44.9% and 50.1% | 8.17 | 22.8 | 23.2 | 3.63 | 12.6% and 9.51%
CSC(C)C(=O)NCCCc1cc(N)n(-c2ccccc2)n1 (configuration not stated) | -3.19 | -5.48 | 16.9 | -3.4 | -2.15 |  | -12.3 | 74.4% and 84.2% and 83.7% | 14.8 | -1.07 | 0 | -2.72 | 46.1% and 47.4%
Cc1ccc(NCc2cncc3c2CCN(C(=O)C2CC=CC2)C3)nn1 | -0.965 | 5.33 | -0.665 | 8.87 | 1.74 |  | -24.9 | 30.2% and 30.4% and 33.3% | -6.99 | 13.5 | 32.5 | -6.63 | 16.9% and 15.1%
Cc1cc(S(=O)(=O)Nc2cccc(-n3cccc3)c2)sc1C(=O)O | 1.39 | 0 | 12.1 | 7.4 | 4.99 |  | -0.248 | 36.5% and 37.6% and 37.3% | -6.8 | -43 | -38.3 | 32.5 | 19.1% and 16.4%
O=C(c1ccc(C2CCCO2)s1)N1Cc2ccccc2C1 (configuration not stated) | -2.89 | -2.7 | -1.29 | 1.79 | -4.25 |  | -2.86 | 55.5% and 35.5% and 40.2% | -5.94 | -2.65 | 0 | 2.95 | 23.5% and 18.5%
Cc1cc(N2CCN(CC(=O)N(C)C)CC2)nc(-c2ccncc2)n1 | -6.79 | 23.7 | -6.29 | -5.92 | 11 |  | -11.8 | 35.2% and 34.4% and 30.2% | 5.2 | 20.2 | 28.6 | -6.26 | 18.5% and 14.6%
Cn1cccc1C(=O)N1CCC2(CC1)CN(c1cncnc1)C(=O)CO2 | -7.32 | -189 | -15.1 | -0.563 | -6.69 |  | -1.17 | 51% and 53.6% and 55.8% | 18.6 | -69.2 | -150 | -4.5 | 4.36% and 0.727%
